# Results published in PubChem BioAssay.
# Calls of active or inactive are those of the source.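 The calls were made as follows, unless noted: active = fluorescence slope higher than the sample average by over 3 SD (cut at about -0.22 in these data, passing the limit was not always enough); inactive = the rest.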
# Legend:
# [1] = endothelial E-selectin expression blockers – imaging, HUVEC, immunofluorescence, MLSMR starter and 10KST1 sets, primary screen (AID 487;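 active = visually confirmed hit in the image check and inhibition above 20%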;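 as to inhibition: signal is fraction of cell area covered by stained E-selectin grains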;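 as to nuclei count: 100% = median nuclei count of all wells on the same plate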); conditions: HUVEC TNFalpha-induced E-selectin immunofluorescence imaging, at 2 µM; inhibition: stronger effect = higher value; nuclei count: measured here: cell number, toxicity
# [2] = Primary imaging screen for DUSP6 inhibitors that restore phospho-Erk in transfected HeLa cells, chemical complementation (AID 609;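 active = compounds giving at least 50% inhibition in the cell-based MKP-3 phosphatase rescue imaging test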;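 as to inhibition: phospho-Erk level distribution per well compared with pooled transfected vehicle control wells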); conditions: HeLa MKP-3 transfected, phospho-Erk imaging KS statistic, at 10 µM, cells stimulated with TPA for 15 min
# [3] = target: Dual specificity protein phosphatase 6 (Homo sapiens) (UniProt Q16828); assay: as above; conditions: HeLa MKP-3 transfected, phospho-Erk imaging KS statistic; at 10 µM; stronger effect = higher value; cells stimulated with TPA for 15 min
# Sequence of Dual specificity protein phosphatase 6 (Homo sapiens) (Q16828 whole entry, looked up): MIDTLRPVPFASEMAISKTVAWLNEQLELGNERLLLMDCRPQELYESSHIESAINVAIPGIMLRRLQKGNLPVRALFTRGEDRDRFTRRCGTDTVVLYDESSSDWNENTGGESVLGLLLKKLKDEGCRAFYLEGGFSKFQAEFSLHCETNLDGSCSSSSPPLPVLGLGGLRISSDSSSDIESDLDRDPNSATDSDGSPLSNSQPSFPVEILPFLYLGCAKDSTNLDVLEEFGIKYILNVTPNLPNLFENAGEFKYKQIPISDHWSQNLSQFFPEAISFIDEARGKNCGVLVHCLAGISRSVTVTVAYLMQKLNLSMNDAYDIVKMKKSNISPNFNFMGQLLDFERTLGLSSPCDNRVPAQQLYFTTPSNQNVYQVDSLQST
# [4] = target: Voltage-gated potassium channel subunit beta-2 (Rattus norvegicus) (UniProt P62483); assay: inhibitors of rat Kvbeta2 reductase activity – biochemical, NADPH fluorescence, primary screen (AID 622); conditions: recombinant KvBeta, 4-cyanobenzaldehyde reduction, at 10 µM, stronger effect = higher value;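 also: slope of raw intensity against log time taken from 70 to 1610 s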
# Sequence of Voltage-gated potassium channel subunit beta-2 (Rattus norvegicus) (P62483 whole entry, looked up): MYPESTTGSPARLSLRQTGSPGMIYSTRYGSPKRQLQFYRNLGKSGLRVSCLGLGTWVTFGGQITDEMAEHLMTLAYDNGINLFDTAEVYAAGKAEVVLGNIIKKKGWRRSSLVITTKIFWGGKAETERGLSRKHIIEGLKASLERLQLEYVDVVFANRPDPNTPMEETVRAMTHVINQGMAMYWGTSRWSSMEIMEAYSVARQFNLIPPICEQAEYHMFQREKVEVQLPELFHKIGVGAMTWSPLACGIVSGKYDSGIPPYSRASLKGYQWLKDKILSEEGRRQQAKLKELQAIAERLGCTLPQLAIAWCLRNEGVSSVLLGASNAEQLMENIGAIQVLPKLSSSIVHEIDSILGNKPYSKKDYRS
# [5] = target: Voltage-gated potassium channel subunit beta-2 (Rattus norvegicus) (UniProt P62483); assay: enhancers of rat Kvbeta2 NADPH turnover – biochemical, NADPH fluorescence, primary screen (AID 623;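 active = NADPH fluorescence slope more negative than the mean of all samples by about 3 SD, 99.7% confidence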;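 also: fluorescence intensity change per second fitted from 20 to 320 s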); conditions: Recombinant KvBeta, NADPH fluorescence decrease slope, 10 min; at 10 µM; stronger effect = lower value
# [6] = target: Muscarinic acetylcholine receptor M4 (Homo sapiens) (UniProt P08173); assay: M4-linked GIRK flux change, two-sided – cell-based, HEK293 M4/GIRK, thallium flux, BTC-AM, M4 allosteric agonist project, primary screen (AID 625;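 active = fluorescence slope after compound addition differing from the mean of all tested samples at 99.7% confidence, mostly higher but some lower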;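 also: thallium influx through GIRK channels coupled to M4 in HEK293 cells with BTC-AM dye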); conditions: at 10 µM, actives lie on both sides
# Sequence of Muscarinic acetylcholine receptor M4 (Homo sapiens) (P08173 whole entry, looked up): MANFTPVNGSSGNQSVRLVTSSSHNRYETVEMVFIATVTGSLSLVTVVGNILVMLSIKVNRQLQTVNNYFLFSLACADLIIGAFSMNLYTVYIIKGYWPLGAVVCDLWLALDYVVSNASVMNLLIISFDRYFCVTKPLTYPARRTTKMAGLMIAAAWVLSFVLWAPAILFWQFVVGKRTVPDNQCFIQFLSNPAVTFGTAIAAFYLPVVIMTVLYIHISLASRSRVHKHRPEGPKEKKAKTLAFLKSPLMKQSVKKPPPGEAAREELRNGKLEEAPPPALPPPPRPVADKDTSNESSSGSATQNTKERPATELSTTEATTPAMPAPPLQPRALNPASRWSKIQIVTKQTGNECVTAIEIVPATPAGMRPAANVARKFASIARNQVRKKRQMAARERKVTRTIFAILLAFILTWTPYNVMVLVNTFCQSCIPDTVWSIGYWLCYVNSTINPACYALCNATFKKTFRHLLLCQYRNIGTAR
# [7] = inhibitors of larval lipid processing in zebrafish, primary screen, whole organism, PED6 fluorescence, gall bladder and intestine (AID 686;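 active = a full or partial loss of lipid-probe fluorescence in the fish gall bladder, intestine or both, judged by eye; inactive = no fluorescence loss, or compound toxic to the fish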;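 also: larvae 5 to 7 days old with five fish per well; signal comes from phospholipase A2 cleavage of quenched PED6 carried via bile; overnight exposure to compound and PED6 before scoring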); conditions: Zebrafish larvae PED6 lipid processing, fluorescence scoring; screened at 20 µM (by protocol)
# [8] = loss of swimming-algae plug formation – whole organism, Chlamydomonas reinhardtii, WT vs cilia-less mutant, absorbance, 96-well, primary screen (AID 463189;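 active = inhibition at or above 50% relative to wild type and mutant plate controls; inactive = inhibition below 50%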;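 also: 0% = wild type cc124 cells in DMSO and 100% = ciliumless bld1 mutant cells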); conditions: Chlamydomonas reinhardtii gravitaxis, OD600 absorbance, 2 days; at 10 µM; stronger effect = higher value
# [9] = target: Alpha-2C adrenergic receptor (Homo sapiens) (UniProt P18825); assay: compounds altering alpha2C-coupled GIRK flux – cell-based, HEK293 alpha2C/GIRK1/2, thallium flux, primary screen (AID 624;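 active = fluorescence slope after compound addition differing from the mean of all screened samples at 99.7% confidence, in either direction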;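 also: slope of fluorescence ratio to pre-addition baseline per second over 15 to 24 s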); conditions: thallium flux BTC fluorescence, at 10 µM, actives lie on both sides
# Sequence of Alpha-2C adrenergic receptor (Homo sapiens) (P18825 whole entry, looked up): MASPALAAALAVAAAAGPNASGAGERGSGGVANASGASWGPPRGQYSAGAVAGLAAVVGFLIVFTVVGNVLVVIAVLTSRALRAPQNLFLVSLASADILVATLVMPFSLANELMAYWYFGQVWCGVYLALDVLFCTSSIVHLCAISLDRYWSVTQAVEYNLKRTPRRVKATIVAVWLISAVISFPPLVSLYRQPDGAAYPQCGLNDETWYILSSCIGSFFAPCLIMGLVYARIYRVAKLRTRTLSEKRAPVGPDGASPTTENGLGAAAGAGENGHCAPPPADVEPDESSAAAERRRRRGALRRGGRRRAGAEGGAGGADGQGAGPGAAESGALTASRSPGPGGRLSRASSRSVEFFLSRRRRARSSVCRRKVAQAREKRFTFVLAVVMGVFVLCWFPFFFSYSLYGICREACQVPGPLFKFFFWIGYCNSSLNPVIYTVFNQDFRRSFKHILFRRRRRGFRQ
# [10] = blockers of RIG-like receptor reporter activation – cell-based, Sendai virus stimulus, luciferase, 10K MLSCN set, TLR/RLR signaling modifier project, primary screen (AID 602276;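 active = inhibition at or above 50% at 10 µM; inactive = inhibition below 50%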;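 also: firefly luciferase from ISG56 promoter only with Renilla not read in this screen; 0% = Sendai virus plus DMSO and 100% = medium plus DMSO without virus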); conditions: HEK293 RL24 IRF3 luciferase reporter, at 10 µM, stronger effect = higher value
# [11] = TLR3 IRF3 reporter activation blockers – cell-based, poly I:C stimulus, luciferase, 10K MLSCN set, primary screen (AID 602277;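 active = inhibition of the reporter signal at or above 50%; inactive = inhibition below 50%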); conditions: HEK293-TLR3 RL24 IRF3 luciferase reporter, at 10 µM, stronger effect = higher value
# [12] = measured here: cell density z-score
# [13] = measured here: nuclear c-Myc green intensity z-score
# [14] = measured here: nuclear pErk red intensity z-score, stronger effect = higher value
Structure (SMILES),inhibition [1],nuclei count [1],"z-score [2, 12]","z-score [2, 13]","z-score [2, 14]",inhibition [3],fluorescence slope [4],NADPH fluorescence slope [5],fluorescence slope [6],outcome [7],inhibition [8],slope [9],inhibition [10],inhibition [11]
O=C(CCN1CCc2ccccc21)c1ccc2c(c1)OCCO2,-46.2% (inactive),144%,-0.121,-0.0206,-0.911,-0.159% (inactive),-0.436 (inactive),-2.2e-05 (inactive),0.00393 (inactive),inactive,3.69% (inactive),–,–,–
CCOC(=O)C(OC(=O)c1sc(=S)n(C)c1C)C(C)=O (centres undefined),-34.4% (inactive),86.4%,0.548,-0.227,-0.266,7.48% (inactive),-0.553 (inactive),-3.9e-05 (inactive),0.00794 (inactive),inactive,63.7% (active),–,–,–
COc1ccc(OC)c(N=C(C)C2=C(O)COC2=O)c1,-20.1% (inactive),104%,-1.31,0.523,0.389,-0.159% (inactive),-0.404 (inactive),6.7e-06 (inactive),0.00554 (inactive),inactive; toxic,-11.6% (inactive),–,–,–
CCC(NC(=O)Nc1nnc(C(F)(F)F)s1)(C(F)(F)F)C(F)(F)F,-242% (inactive),141%,0.851,-0.831,0.704,18.4% (inactive),-0.449 (inactive),-4.2e-05 (inactive),0.00231 (inactive),inactive; toxic,9.74% (inactive),–,–,–
O=C(NCCC1=CCCCC1)C1CCN(S(=O)(=O)c2cccc3cccnc23)CC1,–,–,–,–,–,–,-0.494 (inactive),2.4e-05 (inactive),–,–,–,0.00594 (inactive),-7.21% (inactive),-9.62% (inactive)
O=C(NC1CCCCCC1)C1c2ccccc2C(=O)N1Cc1cccnc1 (centres undefined),–,–,–,–,–,–,-0.575 (inactive),1.2e-05 (inactive),–,–,–,0.00527 (inactive),1.87% (inactive),17.1% (inactive)
O=C(CSc1nc2c(sc3ccccc32)c(=O)n1Cc1ccco1)NCC1CCCO1 (centres undefined),–,–,–,–,–,–,-0.58 (inactive),-4.5e-05 (inactive),0.00708 (inactive),–,–,–,19.7% (inactive),20.3% (inactive)
CN(C)CCOC(c1ccccc1)c1ccccc1 (tested in a mixture with another compound),-105% (inactive),131%,0.752,0.00544,-0.839,13.3% (inactive),-0.486 (inactive),-8.1e-06 (inactive),–,–,–,0.00507 (inactive),23.9% (inactive),33.9% (inactive)
CC(=O)N1CCc2cc(S(=O)(=O)NCCC(=O)NC3CCCc4ccccc43)ccc21 (centres undefined),–,–,–,–,–,–,-0.388 (inactive),-4e-05 (inactive),–,inactive,–,0.00543 (inactive),-3.18% (inactive),-2.7% (inactive)
Cc1cccc(-n2ccnc2SCC(=O)Nc2cc(C)on2)c1,–,–,–,–,–,–,-0.513 (inactive),3.9e-06 (inactive),0.00505 (inactive),–,–,–,-19% (inactive),-43.2% (inactive)
Cc1ccccc1-c1nc(CS(=O)(=O)CC(=O)N(C)C2CCCCC2)c(C)o1,–,–,–,–,–,–,-0.49 (inactive),-3.4e-05 (inactive),–,–,–,0.00717 (inactive),-5.9% (inactive),-32.7% (inactive)
Cn1c(=O)[nH]c2cc3ccccc3cc21,–,–,–,–,–,–,-0.527 (inactive),-6.1e-05 (inactive),0.00589 (inactive),–,–,–,4.54% (inactive),5.31% (inactive)
CCOC(=O)c1ccc(NCC(O)COc2ccccc2)cc1 (centres undefined),-60.3% (inactive),138%,1.4,-0.621,-0.757,3.66% (inactive),-0.343 (inactive),-1.2e-05 (inactive),0.00673 (inactive),inactive,3.53% (inactive),–,–,–
CCCNCC(O)COc1ccccc1C(=O)CCc1ccccc1 (centres undefined),-137% (inactive),129%,-0.576,0.234,0.603,-4.44% (inactive),-0.521 (inactive),-4.9e-05 (inactive),–,–,–,0.00393 (inactive),9.47% (inactive),42.6% (inactive)
COc1ccc(CN2CC(C(=O)NCc3ccccn3)CC2=O)cc1 (centres undefined),–,–,–,–,–,–,-0.582 (inactive),-2.5e-07 (inactive),0.00691 (inactive),–,–,–,14.9% (inactive),23.4% (inactive)
Cc1cc(C)cc(-n2ccnc2SCC(=O)Nc2ccc3c(c2)OCCO3)c1,–,–,–,–,–,–,-0.57 (inactive),-3.9e-05 (inactive),0.00517 (inactive),–,–,–,1.38% (inactive),-4.03% (inactive)
O=C(Nc1cc(Cl)ccc1Cl)c1noc2c1CCCC2,–,–,–,–,–,–,-0.601 (inactive),-9e-06 (inactive),–,–,–,0.00618 (inactive),-3.4% (inactive),26.6% (inactive)
Cc1ccc2oc(=O)c3cnn(CC(=O)N4CCCc5ccccc54)c3c2c1,–,–,–,–,–,–,-0.49 (inactive),1.1e-05 (inactive),–,–,–,0.00798 (inactive),29.3% (inactive),19.2% (inactive)
COc1ccc(C(=O)N2CCCC(c3ccccc3)C2)cc1 (centres undefined),-91.1% (inactive),167%,-0.133,0.389,0.742,-7.79% (inactive),-0.406 (inactive),-4.3e-05 (inactive),0.00466 (inactive),inactive,8.1% (inactive),–,–,–
